Bioassay records from PubChem.
Most compounds without a hit are left out; they make up all but 10% or so of the library.
GPT2 inhibitor – Primary qHTS assay for inhibitors of Glutamate pyruvate transaminase 2 (GPT2). Alanine aminotransferase 2 (Homo sapiens), Q8TD30. Recombinant GPT2, coupled pyruvate oxidase/HRP Amplex Red fluorescence. Potency, µM (doses to about 57.7 µM), without a hit: at the top dose activity change, negative = inhibition, most hits filed as inhibitors. 100,000 tested, 0.25% active. AID 1671188, 2021; further: nearly all actives have a fitted effect of over 60% in size
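Recombinant GPT2 (10ng/uL) with 250uM a-KG and 2mM L-alanine, 30 min at room temperature, in HEPES pH 7.5 buffer. Pyruvate detected by pyruvate oxidase/HRP/Amplex Red fluorescence after 30 min in the dark; AOA (50uM) as positive control.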
HEK293 tox – Cytotoxic Profiling in HEK 293 Cell Line of Diverse Libraries Using Quantitative High-Throughput Screening | HEK 293 viability, ATP luminescence (CellTiter-Glo), 48-72 h | Potency, µM (doses to about 115 µM), inactives show at the highest dose activity change, negative = cytotoxicity, hits mostly inhibitors | AID 1345083, 2018 | 94,000 tested, 6.6% active; further: nearly all actives have a fitted effect of over 60% in size
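250 HEK 293 cells/well; compound by pintool; incubated 48 or 72 hr at 37 degree Celsius; CellTiter-Glo added, 10 min RT, luminescence imaged.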
Luciferase inh – Firefly luciferase inhibition profiling of diverse chemical library using quantitative high-throughput screening | Luciferin 4-monooxygenase (Photinus pyralis), P08659 | purified P. pyralis luciferase, luminescence, biochemical | 76,000 tested, 2.5% active | Potency, µM (series often up to 115 µM), hits mostly inhibitors; further: nearly all actives have a fitted effect of over 65% in size
Target sequence (P08659 whole entry, looked up): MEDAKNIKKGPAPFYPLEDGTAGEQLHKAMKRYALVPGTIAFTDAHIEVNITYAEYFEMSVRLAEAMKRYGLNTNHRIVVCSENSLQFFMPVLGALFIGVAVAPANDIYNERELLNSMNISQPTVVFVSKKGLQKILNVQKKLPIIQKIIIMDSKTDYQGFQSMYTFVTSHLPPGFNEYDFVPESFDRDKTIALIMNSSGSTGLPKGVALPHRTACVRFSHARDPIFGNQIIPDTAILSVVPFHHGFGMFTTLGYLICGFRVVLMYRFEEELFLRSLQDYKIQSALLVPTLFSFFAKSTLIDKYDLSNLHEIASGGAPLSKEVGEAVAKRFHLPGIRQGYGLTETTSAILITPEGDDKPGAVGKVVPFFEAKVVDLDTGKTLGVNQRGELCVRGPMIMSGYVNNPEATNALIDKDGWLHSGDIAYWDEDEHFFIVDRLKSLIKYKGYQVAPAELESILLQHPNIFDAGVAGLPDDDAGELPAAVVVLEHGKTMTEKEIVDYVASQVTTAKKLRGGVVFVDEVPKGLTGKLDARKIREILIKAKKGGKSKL
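Purified 10nM P. pyralis luciferase with 10uM D-luciferin and 10uM ATP in 50mM Tris acetate pH 7.5, 10mM Mg acetate, 0.01% Tween-20, 0.05% BSA. qHTS titration; luminescence read by CCD imager.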
NIH3T3 tox – Cytotoxic Profiling in NIH 3T3 Cell Line of Diverse Libraries Using Quantitative High-Throughput Screening | 94,000 tested, 4.3% active | Potency, µM (series often up to 96.7 µM), for inactives: top-dose activity change, negative = cytotoxicity, hits mostly inhibitors | AID 1345082, 2018 | NIH 3T3 viability, CellTiter-Glo ATP luminescence, 48-72 h; further: nearly all actives have a fitted effect of over 55% in size
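ATP-dependent luminescence (CellTiter-Glo) served as the viability signal for NIH 3T3 cells treated with compound for 48 or 72 hr at 37 °C.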
hNpr1 antagonist – Natriuretic polypeptide receptor (hNpr1) antagonism - Primary qHTS | Atrial natriuretic peptide receptor 1 (Homo sapiens), P16066 | HEK293 hNpr1 GloSensor cGMP, ANP-stimulated luminescence | Potency, µM (titrated, usually from 46.3 µM), for inactives: top-dose activity change, negative = inhibition, usual class: inhibitors | 76,000 tested, 1.6% active; calls by dose curve; further: nearly all actives have a fitted effect of over 60% in size
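Compound pre-incubated 30 min at room temperature on GloSensor-loaded HEK293 cells stably carrying hNpr1 and the pGS-40F cGMP biosensor. Stimulation uses hNppA at 0.1 nM final; luminescence is taken at baseline and 20 min post-agonist.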
* marks the source's active call; other numbers are inactive results; [ ] = another dose, or the depositor's remark. Unless noted, the call rests on the fitted dose curve; in most records, active means well fitted curve in the direction sought with a large enough effect; inconclusive means small, poorly fitted or top-dose-only effect, or another doubt; inactive means no such curve, though single readings can be large; an effect the other way counts as inactive or inconclusive. On the % scale 0 is the no-effect control and ±100 the full control effect; potency means the concentration at half of the fitted maximal effect.

Results for CN(C)c1cccc(NC(=O)c2ccc3c(c2)NC(C)(COc2ccccc2)CO3)c1 (configuration not stated) ?
GPT2 inhibitor: 0%[88.5 µM]; HEK293 tox: inconclusive; Luciferase inh: inactive; NIH3T3 tox: inconclusive; hNpr1 antagonist: -1%[70.6 µM]

How did CN(C)c1ccc(-c2ccnc(N[C@H]3CO[C@H]4[C@@H]3OC[C@H]4OC(=O)Nc3cccc(C#N)c3)n2)cc1 do in these assays?
GPT2 inhibitor: inactive; HEK293 tox: 14µM*; Luciferase inh: inactive; NIH3T3 tox: inconclusive; hNpr1 antagonist: inconclusive

How did CC(C)NC(=O)N1CCN(CCn2nc3n(c2=O)CCCC3)CC1 do in these assays?
HEK293 tox: -6%[172 µM]; NIH3T3 tox: inactive

Results for O=C(Nc1ccccc1)NC1CCN(Cc2cccc(-c3ccc(F)c(F)c3)c2)CC1 ?
GPT2 inhibitor: -29%; HEK293 tox: 20µM*; NIH3T3 tox: 16µM*

Results for COC1CCN(C(=O)Cc2c[nH]c3ncc(-c4cccnc4)cc23)CC1 ?
GPT2 inhibitor: -26%[88.5 µM]; HEK293 tox: 4%[172 µM]; Luciferase inh: inactive; NIH3T3 tox: 79µM*; hNpr1 antagonist: 1%[70.6 µM]

What do the screens show for `COc1ccc(CNC(=O)C2CCCN(c3nccc(Nc4ccccc4F)n3)C2)cc1` (configuration not stated)?
GPT2 inhibitor: inactive; HEK293 tox: 28µM*; NIH3T3 tox: 10µM*

How did COc1ccc(CCN2Cc3cc(NC(=O)c4ccccc4OC)ccc3OCC2=O)cc1 do in these assays?
GPT2 inhibitor: -1%; HEK293 tox: inconclusive; Luciferase inh: inactive; NIH3T3 tox: inconclusive; hNpr1 antagonist: -19%

Results for COC1CCN(C(=O)c2ccnc(-c3nnc4ccc(N(C)c5ccccc5)nn34)c2)CC1 ?
GPT2 inhibitor: -9%; HEK293 tox: inconclusive; Luciferase inh: inactive; NIH3T3 tox: 3.5µM*; hNpr1 antagonist: -6%

What do the screens show for `Cc1nn2c(c1-c1ccccc1[S+](C)(=O)[O-])N(C(=O)c1ccccc1)CCC2`?
GPT2 inhibitor: 2%[88.5 µM]; HEK293 tox: -17%[172 µM]; Luciferase inh: inactive; NIH3T3 tox: inconclusive; hNpr1 antagonist: 0%[70.6 µM]

How did O=C(O)Cn1ccc2cc(OCCc3cccc(-c4ccc(Cl)cc4)c3)cnc21 do in these assays?
GPT2 inhibitor: -16%[88.5 µM]; HEK293 tox: inconclusive; Luciferase inh: inactive; NIH3T3 tox: inconclusive; hNpr1 antagonist: -5%[70.6 µM]

What do the screens show for `Cc1nn(-c2ccccc2[N+](=O)[O-])c(C)c1[C@@H]1C=C[C@@H](NC(=O)Nc2cccc(C#N)c2)C1`?
GPT2 inhibitor: inactive; HEK293 tox: 40µM*; Luciferase inh: inconclusive; NIH3T3 tox: inconclusive; hNpr1 antagonist: inconclusive

What do the screens show for `Cc1cnc(NC(=O)c2ccc3c(c2)OCCN(C2CCC2)C3)s1`?
GPT2 inhibitor: 5%[88.5 µM]; HEK293 tox: inconclusive; Luciferase inh: inconclusive; NIH3T3 tox: inconclusive; hNpr1 antagonist: -18%[70.6 µM]

Results for COc1ccc(CCNC(=O)C2CN(C(C)C)C(=O)N2)cc1 (configuration not stated) ?
GPT2 inhibitor: 1%[88.5 µM]; HEK293 tox: -13%[172 µM]; NIH3T3 tox: -16%[138 µM]

Results for O=C(c1n[nH]c(=O)c2ccccc12)N1CCC[C@H](n2c(=O)n(CC3CC3)c3cccnc32)C1 ?
GPT2 inhibitor: inactive; HEK293 tox: inconclusive; Luciferase inh: inactive; NIH3T3 tox: inconclusive; hNpr1 antagonist: -22%

Results for CC1=C[C@@H](CNCc2cccnc2)[C@H](C(C)C)C[C@H]1Cc1nnc(-c2ccc(N(C)C)cc2)o1 ?
GPT2 inhibitor: -13%; HEK293 tox: 18µM*; Luciferase inh: inactive; NIH3T3 tox: inconclusive; hNpr1 antagonist: inconclusive
